Drawing on PubChem BioAssay (NCI), this text covers growth for 40 molecules.

Several values for one entry are separate records, joined by “and”; a condition that tells them apart may be missing. Equal values may be shown once. About 83,000 compounds went through this panel and 20% of them were active in at least one assay; those are over-represented in the sample as a whole.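 Single-dose data. Exposure time 48 hours. Values below 10 considered active.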 Activity calls are given as the source filed them.

For this test, the system named is SK-MEL-2 melanoma. Kind of test: NCI-60 one-dose screen, 48 h (100 = growth as untreated, 0 = no growth, -100 = all killed). The note with it: 10 µM unless noted.
For `N#Cc1nc(-c2ccccc2)oc1N1CCC(C2(C(F)(F)F)N=N2)CC1`, the growth was 97.8% (inactive).

For the molecule `CNC(=O)c1cc(N2CCc3cc(NC(=O)Nc4ccc(N5CCOCC5)c(C(F)(F)F)c4)ccc32)ccn1`, the growth was 45.6% (inactive).

In the case of `O=C(CCCCCCNC(=O)C(O)(O)C(F)(F)F)Nc1ccc(Br)cc1`, the growth was -24.7% (active).

On to `Cc1csc(/N=C(N)/N=C(\N)c2cccnc2)n1`, for which the growth was 68.2% (inactive).

With `C=C1CCc2nc(SCC(=O)O)ccc2N1`, the growth is 104% (inactive).

In the case of `CCCCOc1ccc(S(=O)(=O)N2CCN(c3nc(C)cc(N4CCOCC4)n3)CC2)cc1`, the growth was -8.8% (active).

As for `CCn1c2ccc(/C=N/N(C)S(=O)(=O)CCN(C)C)cc2c2cc(/C=N/N(C)S(=O)(=O)CCN(C)C)ccc21`, the growth is 107% (inactive).

For `NCCNC(=O)c1cccc(COc2ccccc2NC(=O)c2cc(Br)c(Br)[nH]2)c1`, the growth is 101% (inactive).

Consider `CNC(=O)Nc1ccc(Nc2cc(-c3ccc(-n4cccn4)cc3)[nH]n2)c(C)c1`, for which the growth is 122% (inactive).

As for `CCN(CC)c1ccc(/C=N/NC(=O)c2ccc(S(N)(=O)=O)cc2)c(O)c1`, the growth is 47.2% (inactive).

Regarding `COc1cc(-c2nc(-c3ccccc3)[nH]c2-c2ccnc(NCCCNS(=O)(=O)c3cccc(F)c3)n2)ccc1F`, the growth is 105% (inactive).

Consider `C/C=C/CC(C)C(O)[C@H](NC(=O)[C@@H]1CCCN1C(=O)[C@](C)(CC)NC(=O)CCCCCCCCC)C(=O)N[C@@](C)(CC)C(=O)N[C@@H](CCC(N)=O)C(=O)N[C@H](CCC(N)=O)C(=O)NC(C)(C)C(=O)NC(C)(C)C(=O)N[C@@H](CCC(N)=O)C(=O)N[C@H](CC(C)C)C(=O)N[C@H](CO)CC(C)C` (stereo not given in full), for which the growth was 108% (inactive) and -50% (active).

In the case of `O=S(=O)(NCCCNc1nccc(-c2[nH]c(-c3ccccc3)nc2-c2ccc(F)c(O)c2)n1)c1ccc(C(F)(F)F)cc1`, the growth was 18.8% (inactive).

`N#Cc1c(-c2cccs2)c(C#N)c(=O)n(Cc2nc3ccccc3[nH]2)c1N`: the growth is 92.6% (inactive).

Turning to `Cc1ccc2c(n1)C(=O)C(Cl)=C(Nc1ccccc1C(=O)OC(C)(C)C)C2=O`, the growth is 93.6% (inactive).

`Brc1cccc(-c2cc(-c3ccc4c(c3)OC=CO4)[nH]n2)c1`: the growth is 58.7% (inactive).

With `CN1CCN(CCCCCC(=O)Nc2nc(-c3cccc(NS(=O)(=O)c4cccc5c(N(C)C)cccc45)c3)cs2)CC1`, the growth is 102% (inactive).

With `O=C(CSc1nnc(-c2ccc(Cl)cc2)n1-c1ccccc1)Nc1ccc(Cl)cc1`, the growth was 87.3% (inactive).

With `NC1[C@H]2CN(c3cnc(C(=O)Nc4cc(F)cc5cccnc45)cn3)C[C@@H]12` (stereo not given in full), the growth was 92.5% (inactive).

For the molecule `CC1CCN(CC(=O)Nn2c(COc3ccccc3)nc3ccccc3c2=O)CC1`, the growth is 87.2% (inactive).

As to `CCCCSC1=C(Cl)CN(c2ccccc2)C1=O`, the growth is 121% (inactive).

Consider `CC1=Cc2ccccc2OC12C=Cc1ccccc1O2` (stereo not given), for which the growth was 115% (inactive).

Consider `Brc1ccc(-c2cc(-c3ccc4c(c3)OC=CO4)n[nH]2)s1`, for which the growth is 97.3% (inactive).

With `CC1=C(C)C(=O)C(Nc2cccc(C(=O)OC(C)(C)C)c2)=CC1=O`, the growth is 82.4% (inactive).

As for `CCCC/C(=C\c1ccc(O)c(O)c1)C(=O)NC(Cc1ccccc1)C(=O)C(=O)NCCc1ccc(OC)cc1` (stereo not given), the growth was 98.8% (inactive).

For the molecule `CCN(CC)c1ccc(/C=N/NC(=O)c2ccc(NS(C)(=O)=O)cc2)c(O)c1`, the growth was 40.7% (inactive).

Turning to `O=C(/C=C/C=C/c1csc(Br)n1)NO`, the growth is 109% (inactive).

On to `O=C(CCCCCCNC(=O)C(O)(O)C(F)(F)F)Nc1ncc(-c2ccc(Br)cc2)s1`, for which the growth was -27.3% (active).

As for `Cc1cc(C)cc(NC2=C(Cl)C(=O)c3nc(C)ccc3C2=O)c1`, the growth is 85.5% (inactive).

Regarding `C[C@@H]1OCC2(CCN(c3cnc(C(=O)Nc4cc(F)cc5cccnc45)cn3)CC2)[C@@H]1N`, the growth was 97.9% (inactive).

`CN1CCN(c2ccc(Nc3nc(NCCCNS(=O)(=O)c4ccccc4)c4sccc4n3)cc2)CC1`: the growth was 106% (inactive).

With `CCCCCCNC(=O)Oc1ccc(/C(=C(/C)c2ccc(OC)cc2)c2ccc(OCCN3CCCCCC3)cc2)cc1`, the growth is 74.5% (inactive).

As to `O=[N+]([O-])c1ccc(NC(=S)NNC(=S)Nc2ccc(Br)cc2)cc1`, the growth was 105% (inactive).

In the case of `C#C[C@]1(O)CC[C@H]2[C@@H]3CC=C4c5sc(N6CCN(C)CC6)nc5CC[C@]4(C)[C@H]3CC[C@@]21C`, the growth was 36.8% (inactive).

On to `CN1CCN(Cc2ccc(NC(=O)c3cncc(C#Cc4cnc5ccc(NCCO)nn45)c3)cc2C(F)(F)F)CC1`, for which the growth was -89% (active).

`C#CCOc1cccc(/C(N)=N/C(N)=N/c2nc3ccccc3s2)c1`: the growth is 103% (inactive).

Regarding `NC(N)=NS(=O)(=O)c1ccc(N=Nc2c(N)nn(-c3ccc([N+](=O)[O-])cc3[N+](=O)[O-])c2N)cc1`, the growth is 106% (inactive).

Consider `N#Cc1c(-c2cccs2)cc(-c2cnccn2)nc1SCC(=O)N/N=C/c1cccs1`, for which the growth is 78.5% (inactive).

Take `COc1cc(C(=O)c2cc(C(C)=O)c3ccc(C)cn23)cc(OC)c1OC`: the growth is 37.5% (inactive).

As to `Brc1ccc(-c2cc(-c3ccc4c(c3)OCCO4)n[nH]2)s1`, the growth is 55.3% (inactive).
